Test results published in ChEMBL document CHEMBL3988442, “University of Dundee, Small-Polar-MMV Screening Library” (2021).
Out of some 48,000 compounds screened, about 13,000 (27%) showed an effect of 50% or more. Some of the results follow.

tested on: Wolbachia pipientis; test: Anti-Wolbachia Cell-Based Screen; assay type: functional; parameters: scale not given: in the data most compounds retested in dose-response had high values; conditions: 5 µM

Row | SMILES | Percent Effect [%]
1 | O=C(c1cc(CC2(NCC3CCCCC3)COC2)no1)N1CCCCC1 | 0.2272
2 | O=C(O)C(F)(F)F.O=c1ccc2c(n1CC1CC1)CCC(NCc1cccs1)C2 (stereo not given) | 108.8
3 | O=C1N(Cc2ccccn2)C[C@H]2CN(S(=O)(=O)c3ccccc3)CCN12 | -3.737
4 | COc1ccc2nnc(CCCC(=O)NCCC3=CCCCC3)n2n1 | 8.382
5 | O=C1[C@@H]2CCN(CC3CCOCC3)C[C@@H]2OCCN1c1ccccc1 | -22.15
6 | Cc1cc2ncc(CN(C)C)c(C3CCN(C)CC3)n2n1 | 76.44
7 | O=C(c1ccc[nH]1)N1Cc2nccn2CC(Cn2ncccc2=O)C1 (stereo not given) | 107.9
8 | CCn1cc(NC(=O)NCC(C)O)cn1 (stereo not given) | -13.78
9 | Cc1cc(NCC(=O)NCC(F)(F)F)nc(-c2ccncc2)n1 | 6.905
10 | N#CCSCCCN1CCCN(C(=O)c2ccccc2)CC1 | 13.73
11 | Cc1noc(CN(C)Cc2cnc(N3CCOCC3)nc2)n1 | -9.212
12 | CC(C)c1ncc2c(n1)CN(Cc1nc(-c3ccccn3)no1)CC2 | 114.4
13 | CCC(=O)N1CCN(C(=O)Nc2cccc(N3CCOCC3)c2)CC1 | -13.34
14 | O=C(Nc1ccccc1-c1cccs1)N1CCN(CC(F)F)CC1 | -15.51
15 | Cc1nc2[nH]cnc(NCCN3CCCC3)c-2n1 | 101.2
16 | OC1CCCN(Cc2ccc(F)c3cccnc23)C1 (stereo not given) | 11.38
17 | Cc1cc2[nH]c(=O)c(=O)[nH]c2cc1S(=O)(=O)NC1CCCCC1 | 114.9
18 | Cc1nc2cc(C3CCN(C(=O)c4ccccn4)CC3)nn2c(O)c1C | 104
19 | Cc1ccc(CN2C[C@H]3CC[C@@H]2CN(Cc2[nH]cnc2C)C3)o1 | 6.692
20 | O=C(O)C(F)(F)F.O=C1N(CC2CCCC2)CCC12CCN(c1ncc(F)cn1)CC2 | 111.9
21 | CC(=O)Nc1ccc(CNCc2cccnc2N(C)C)cc1 | 96.06
22 | N#Cc1cccc(NC(=O)N2CCCC(N3CCCC3=O)C2)c1 (stereo not given) | -2.402
23 | NC(=O)c1ccccc1Oc1cccc(C2CCCNC2)n1 (stereo not given) | 178.3
24 | COCCN1CCC(c2nc3ccccc3[nH]2)CC1 | 5.31
25 | CN1C(=O)[C@H]2CC[C@@H]1CN(C(=O)c1nnc3n1CCCCC3)C2 | 10.69
26 | COC(=O)c1sccc1S(=O)(=O)N1CCC(Oc2cccc(C)n2)CC1 | -4.236
27 | CNc1nc(C(=O)N2C[C@H]3CC[C@@H]2CN(C2CCOCC2)C3)cs1 | -0.4329

Row | SMILES | Percent Effect [%]
28 | CC(C)(C)OC(=O)N1CSC[C@@H]1C(=O)NCc1ccc(C#N)cc1 | -6.965
29 | Cc1nnc(N(CCC#N)CCC#N)s1 | 120.1
30 | CCSc1ccccc1C(=O)NCCN1CCC(c2cccs2)CC1 | 153.4
31 | CCN(CC)c1ccc(-c2nc(-c3cccc(OC)c3OC)no2)cn1 | -1.328
32 | CC(=O)N1CCCC1c1cccc(Oc2ccccc2F)n1 (stereo not given) | 150.9
33 | CCOc1cc(CNCCCn2ccnc2)cc(Cl)c1OCC | -4.315
34 | Cn1cc(C2CCCN2C(=O)Cn2ccc3ccccc32)cn1 (stereo not given) | 10.33
35 | CN(C)Cc1n[nH]c2c1CCN(Cc1cccs1)C2.O=C(O)C(F)(F)F.O=C(O)C(F)(F)F | -7.744
36 | O=S(=O)(N1CCCCCC1)N1CCN(Cc2ccc(F)cc2Br)CC1 | 6.465
37 | N#Cc1cccc(OCC(=O)N(Cc2ccsc2)C2CC2)c1 | -11.35
38 | Cc1cc(C)nc(N2CCCC(Cn3cc(CN(C)C)nn3)C2)n1 (stereo not given) | 5.215
39 | CN(C)c1ncccc1C(=O)N1CCCC1Cn1cccn1 (stereo not given) | 111.6
40 | COc1ccccc1CCNS(=O)(=O)N1CCOCC1 | 112
41 | O=C(c1ccc2c(c1)COC2)N1CCCC(n2cncn2)C1 (stereo not given) | 130
42 | Cc1ccc(-c2c(C(=O)NC3CCN(C)CC3)csc2C)cc1 | 4.532
43 | CN(C)c1ncccc1CNC(=O)NCc1cccs1 | 101
44 | Cn1cc(CN2CCCN(C(=O)c3cc[nH]n3)CC2)cn1 | -7.081
45 | CN(Cc1nc(-c2ccccc2)no1)Cc1cnc(N2CCOCC2)s1 | 97.7
46 | Cc1ccc(C(=O)NCc2ccccc2S(=O)(=O)N(C)CCO)cc1F | -6.958
47 | CN1CCN(Cc2cnc3n2CCN(C(=O)c2ccoc2)C3)CC1 | 1.07
48 | Cc1c(NC(C)C(C)C)cccc1C(=O)NCc1cnn(C)c1 (stereo not given) | 6.886
49 | CCC(CNC1CCN(C(C)=O)CC1)Oc1ccccc1Cl (stereo not given) | 3.786
50 | Cc1cccc(-c2noc([C@@H]3C[C@@H](O)CN3CC3CCCCC3)n2)c1 | 5.786
51 | CC(=O)Nc1nc(C(=O)NCCOc2cccc(F)c2)cs1 | 5.348
52 | O=C(c1ccc(NC2CC2)nc1)N1CCCC(n2cccn2)C1 (stereo not given) | -7.453
53 | CCCN(CCC)C(=O)c1sc(C)nc1C | -0.04444
54 | Cc1cc(=O)n(CC(=O)NC(C)C)c(Nc2ccc(F)c(C)c2)n1 | 119.3

Row | SMILES | Percent Effect [%]
55 | O=C1OCCN1CC(=O)N1C[C@H]2CC[C@@H]1CN(C(=O)c1ccccn1)C2 | -8.504
56 | CC1CN(C(=O)c2ccnc(OCCN(C)C)c2)c2ccccc21 (stereo not given) | 5.142
57 | CCS(=O)(=O)N1CCC2(CCN(Cc3ccc(C)o3)C2)C1 (stereo not given) | -25.86
58 | CN(C)C(=O)c1cccnc1N1CCOC(c2ccc(Cl)cc2)C1 (stereo not given) | 7.498
59 | CCN1CCC(CC(=O)NCCc2nc(C)c(Cl)s2)CC1 | -2.005
60 | CN(CC(=O)NC(C)(C#N)C1CC1)Cc1nc2ccccc2n1C (stereo not given) | -1.45
61 | Cc1cccc(-c2noc(CN3CCc4c(ncn4C4CC4)C3)n2)c1 | -0.5665
62 | COc1cc2cc3c(nc2cc1OC)OCCN(Cc1cccs1)C3 | 120.6
63 | CC(C)c1cnc(CN2C(=O)CC3(CCSC3)C2=O)o1 (stereo not given) | 17.31
64 | O=C(c1ccncc1)N1CCC(Oc2cccc(C(F)(F)F)c2)CC1 | -12.2
65 | COCC(=O)N1CCC2(CCCN(Cc3cc(OC)ccc3F)C2)C1 (stereo not given) | 2.404
66 | Cc1cc(C(C)NCCN2CCC(N(C)C)CC2)c(C)s1 (stereo not given) | -5.987
67 | CCn1ccnc1CN1CCN(c2nc(C)cc(OC)n2)CC1 | -15.82
68 | CC(CC#N)NC(=O)c1cc(Br)c2c(c1)OCCO2 (stereo not given) | 3.147
69 | CN(C)CCOCc1ncn2c1CN(c1ncc(F)cn1)CCC2.O=C(O)C(F)(F)F | -8.613
70 | O=C(O)c1ccc(-c2cscn2)cc1 | -4.979
71 | CSCCC(=O)NCc1cc2n(n1)CCN(C(=O)N(C)C)C2 | -0.4963
72 | N#Cc1ccccc1N1CCCN(CC(=O)Nc2ccccc2Cl)CC1 | 11.85
73 | COc1ccc(NC(=O)CSc2nc(C)c(C)c(C)c2C#N)cn1 | 14.78
74 | N#Cc1cccc(CN2CCCC2c2ccc[nH]2)c1 (stereo not given) | 7.816
75 | O=C(NCCc1c[nH]cn1)c1ccc2c(c1)C(=O)N(C1CC1)C2=O | 25.9
76 | Cc1nc(-c2ccsc2)sc1C(=O)N1CCn2c(C)nnc2C1 | -8.635
77 | O=C1NCCN(CC2CC2)C12CCN(Cc1ccco1)CC2 | -5.362
78 | CC(C)Cc1cc(C(=O)NCCc2nnc(N)s2)n(C)n1 | 6.947
79 | Cc1ccc(S(=O)(=O)N2CCN(CCCn3ccnc3)CC2)cc1 | -7.959
80 | COC(=O)CCN1CCC(NC(=O)OC(C)(C)C)CC1 | -7.075
81 | CS(=O)(=O)CCNC(=O)C1(c2cccc(Cl)c2)CCCCC1 | 4.174

Row | SMILES | Percent Effect [%]
82 | CN1CCC(N2CCN(C(C(=O)O)c3cccc4c3OCC4)CC2)CC1 (stereo not given) | -2.868
83 | CNC(=O)[C@H]1C[C@@H]2CN(S(=O)(=O)c3cccc(C)c3)C[C@@H]2N1C.O=C(O)C(F)(F)F | -8.978
84 | CN(C)CCNC(=O)Nc1cccc(C[S+]([O-])Cc2ccccc2)c1 (stereo not given) | -3.662
85 | O=C(O)C(F)(F)F.O=C1N(CC2CC2)CCC12CCCN(c1ncc(F)cn1)C2 (stereo not given) | 107.4
86 | CCOc1ccc(NC(=O)c2oc(CC)cc2C)cc1CO | -16.02
87 | CC(C)CCN1C2(CCN(C(=O)CN(C)C)C2)c2ccccc2S1(=O)=O.O=C(O)C(F)(F)F (stereo not given) | 95.71
88 | CN(C)S(=O)(=O)N1CCN(c2ccnc(N3CCCCC3)n2)CC1 | 2.063
89 | CNc1ncc(C(=O)N2CCCC(CO)(CCCOC)C2)cn1 (stereo not given) | -3.097
90 | CCCc1nnc(NC2CCN(C3CCSCC3)CC2)o1 | -8.087
91 | Cc1nc(-c2ccccc2)sc1CSCCS(C)(=O)=O | 5.255
92 | O=S(=O)(C1CC1)N1CCO[C@@H]2CN(Cc3ccco3)C[C@@H]2C1 | 3.474
93 | COCCN1CCC(CNC(=O)C2(C#N)CCCC2)CC1 | -6.048
94 | CCc1nnc(CN2CCC3(CC2)Nc2ccccc2NC3=O)o1 | 8.139
95 | CC(C)CN1CC(C(=O)NCCc2c[nH]cn2)CC1=O (stereo not given) | 10.41
96 | Fc1ccc(CN2CCCC2c2cncc(-n3ccnc3)n2)cc1 (stereo not given) | -7.107
97 | COC(=O)C1CN(Cc2ccn(-c3ccc(F)cc3)n2)CCO1 (stereo not given) | -3.694
98 | N#Cc1ccc(N2CCCN(CC(N)=O)CC2)cc1 | -2.311
99 | Cc1nc(-c2cccs2)ccc1C(=O)N1CCN(CCO)CC1 | -3.936
100 | CC(C)(C)CN[C@@H]1CO[C@H](CNC(=O)Nc2ccccc2)[C@H]1O | -16.93
101 | CCn1ccc(-c2cc(NCCCOc3ccccc3C)nc(C)n2)n1 | 161.9
102 | CCCc1cc(C(=O)NCCN2C(=O)c3ccccc3C2=O)[nH]n1 | -4.22
103 | CSCCC(=O)N1CCCCC1CCn1cccn1 (stereo not given) | -3.819
104 | O=C(Cc1ccc2c(c1)OCCCO2)Nc1nnn[nH]1 | 102.7
105 | Cn1ccc(NCc2cc3cc(F)ccc3o2)n1 | 107
